Measurements from PubChem BioAssay AID1159580 (chemical genetic matrix, 2015).
The campaign covered roughly 5,500 compounds. About 2,000 (36%) were called active. Another 18% or so got no clear call; they are omitted. Cut-off read from the data, not from the text of the source: active = normalized growth mostly below about 0.91 (no sharp cut-off); inconclusive = no clear call, values can overlap the other calls; inactive = mostly above about 0.92. The list shows a part of the results.

Assay: chemical genetic growth profiling, strain panel (AID 1159580);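 note: tested at 20 µM; growth read once vehicle control cultures reached saturation at 30 °C; 1 = growth at the plate median or of vehicle wells; lower values mean less growth of the strain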
Conditions: growth OD

Measured: normalized growth

O=C(O)c1cc(=O)c(O)c2c(O)c(O)ccc2c1
inactive: S. cerevisiae deletion strains, locus YJR075W, strain HOC1, active compounds read low 1.04 | S. cerevisiae deletion strains, locus YKL009W, strain mrt4, active compounds read low 1.04 | S. cerevisiae deletion strains, locus YKL068W, active compounds read low 1.01 | S. cerevisiae deletion strains, locus YKL085W, strain MDH1 (second series), active compounds read low 1.02 | S. cerevisiae deletion strains, locus YKL085W, strain MDH1, active compounds read low 1.02 | S. cerevisiae deletion strains, locus YKL160W, strain elf1, active compounds read low 1.02 | S. cerevisiae deletion strains, locus YKL190W, strain CNB1, active compounds read low 1 | S. cerevisiae deletion strains, locus YKR001C, strain vps1, active compounds read low 1.01 | S. cerevisiae deletion strains, locus YKR026C, strain gcn3, active compounds read low 0.965 | S. cerevisiae deletion strains, locus YKR091W, strain srl3, active compounds read low 0.998 | S. cerevisiae deletion strains, locus YLL001W, strain dnm1, active compounds read low 1 | S. cerevisiae deletion strains, locus YLL026W, active compounds read low 0.992 | S. cerevisiae deletion strains, locus YLL041C, strain sdh2, active compounds read low 0.993 | S. cerevisiae deletion strains, locus YLR027C, strain aat2, active compounds read low 0.998 | S. cerevisiae deletion strains, locus YLR039C, strain RIC1, active compounds read low 1.04 | S. cerevisiae deletion strains, locus YLR058C, strain SHM2, active compounds read low 1.01 | S. cerevisiae deletion strains, locus YLR102C, strain apc9, active compounds read low 1.01 | S. cerevisiae deletion strains, locus YLR113W, strain HOG1, active compounds read low 1 | S. cerevisiae deletion strains, locus YLR221C, strain rsa3, active compounds read low 1.03 | S. cerevisiae deletion strains, locus YLR258W, strain gsy2, active compounds read low 0.993 | S. cerevisiae deletion strains, locus YLR262C, strain YPT6 (second series), active compounds read low 0.942 | S. cerevisiae deletion strains, locus YLR262C, strain YPT6, active compounds read low 0.971 | S. cerevisiae deletion strains, locus YLR268W, strain sec22, active compounds read low 0.987 | S. cerevisiae deletion strains, locus YLR320W, strain mms22, active compounds read low 1 | S. cerevisiae deletion strains, locus YLR330W, strain CHS5, active compounds read low 1 | S. cerevisiae deletion strains, locus YLR342W, strain FKS1 (second series), active compounds read low 1 | S. cerevisiae deletion strains, locus YLR342W, strain FKS1, active compounds read low 0.996 | S. cerevisiae deletion strains, locus YLR357W, strain rsc2, active compounds read low 0.943 | S. cerevisiae deletion strains, locus YLR370C, strain arc18, active compounds read low 0.998 | S. cerevisiae deletion strains, locus YLR371W, strain rom2, active compounds read low 1.03 | S. cerevisiae deletion strains, locus YLR384C, strain iki3, active compounds read low 1.01 | S. cerevisiae deletion strains, locus YLR418C, strain cdc73, active compounds read low 0.946 | S. cerevisiae deletion strains, locus YML016C, strain PPZ1, active compounds read low 0.991 | S. cerevisiae deletion strains, locus YML032C, strain rad52, active compounds read low 1.05 | S. cerevisiae deletion strains, locus YML120C, strain ndi1, active compounds read low 1.01 | S. cerevisiae deletion strains, locus YML124C, strain tub3, active compounds read low 1.01 | S. cerevisiae deletion strains, locus YMR058W, strain fet3, active compounds read low 0.99 | S. cerevisiae deletion strains, locus YMR078C, strain ctf18, active compounds read low 1.03 | S. cerevisiae deletion strains, locus YMR125W, strain sto1, active compounds read low 0.987 | S. cerevisiae deletion strains, locus YMR129W, active compounds read low 1.01 | S. cerevisiae deletion strains, locus YMR205C, strain PFK2, active compounds read low 0.988 | S. cerevisiae deletion strains, locus YMR223W, strain ubp8, active compounds read low 1.05 | S. cerevisiae deletion strains, locus YMR231W, strain pep5, active compounds read low 0.997 | S. cerevisiae deletion strains, locus YMR263W, strain SAP30, active compounds read low 0.999 | S. cerevisiae deletion strains, locus YMR307W, strain GAS1, active compounds read low 1.04 | S. cerevisiae deletion strains, locus YNL067W, strain RPL9B, active compounds read low 1 | S. cerevisiae deletion strains, locus YNL071W, strain lat1, active compounds read low 1 | S. cerevisiae deletion strains, locus YNL128W, strain TEP1, active compounds read low 0.972 | S. cerevisiae deletion strains, locus YNL153C, strain GIM3, active compounds read low 0.98 | S. cerevisiae deletion strains, locus YNL183C, strain NPR1, active compounds read low 0.907 | S. cerevisiae deletion strains, locus YNL209W, strain ssb2, active compounds read low 1 | S. cerevisiae deletion strains, locus YNL233W, strain BNI4, active compounds read low 0.989 | S. cerevisiae deletion strains, locus YNL248C, strain rpa49, active compounds read low 1.04 | S. cerevisiae deletion strains, locus YNL250W, strain rad50, active compounds read low 1.01 | S. cerevisiae deletion strains, locus YNL271C, strain bni1, active compounds read low 0.999 | S. cerevisiae deletion strains, locus YNL298W, strain CLA4, active compounds read low 1.01 | S. cerevisiae deletion strains, locus YNL307C, strain MCK1, active compounds read low 1.04 | S. cerevisiae deletion strains, locus YNL322C, strain KRE1 (second series), active compounds read low 0.981 | S. cerevisiae deletion strains, locus YNL322C, strain KRE1, active compounds read low 1.01 | S. cerevisiae deletion strains, locus YNR049C, strain mso1, active compounds read low 0.993 | S. cerevisiae deletion strains, locus YNR052C, strain pop2, active compounds read low 1.02 | S. cerevisiae deletion strains, locus YOL006C, strain TOP1, active compounds read low 0.984 | S. cerevisiae deletion strains, locus YOL012C, strain htz1 0.622 | S. cerevisiae deletion strains, locus YOL147C, strain pex11, active compounds read low 1.01 | S. cerevisiae deletion strains, locus YOR001W, strain rrp6, active compounds read low 1 | S. cerevisiae deletion strains, locus YOR061W, strain CKA2, active compounds read low 0.995 | S. cerevisiae deletion strains, locus YOR069W, strain VPS5, active compounds read low 1 | S. cerevisiae deletion strains, locus YOR070C, strain gyp1, active compounds read low 1 | S. cerevisiae deletion strains, locus YOR080W, strain dia2, active compounds read low 0.986 | S. cerevisiae deletion strains, locus YOR083W, strain WHI5, active compounds read low 1.02 | S. cerevisiae deletion strains, locus YOR106W, strain vam3, active compounds read low 1.04 | S. cerevisiae deletion strains, locus YOR136W, strain idh2, active compounds read low 1.02 | S. cerevisiae deletion strains, locus YOR144C, strain elg1, active compounds read low 1.01 | S. cerevisiae deletion strains, locus YOR184W, strain ser1, active compounds read low 1.1 | S. cerevisiae deletion strains, locus YOR231W, strain MKK1, active compounds read low 0.987 | S. cerevisiae deletion strains, locus YOR265W, strain rbl2, active compounds read low 0.993 | S. cerevisiae deletion strains, locus YOR270C, strain vph1, active compounds read low 1.01 | S. cerevisiae deletion strains, locus YOR290C, strain snf2, active compounds read low 0.947 | S. cerevisiae deletion strains, locus YOR316C, strain cot1, active compounds read low 1.02 | S. cerevisiae deletion strains, locus YPL051W, strain arl3, active compounds read low 1 | S. cerevisiae deletion strains, locus YPL055C, strain LGE1, active compounds read low 0.964 | S. cerevisiae deletion strains, locus YPL078C, strain atp4, active compounds read low 1.02 | S. cerevisiae deletion strains, locus YPL106C, strain sse1, active compounds read low 0.964 | S. cerevisiae deletion strains, locus YPL240C, strain hsp82, active compounds read low 1 | S. cerevisiae deletion strains, locus YPL241C, strain CIN2, active compounds read low 1.01 | S. cerevisiae deletion strains, locus YPL256C, strain CLN2, active compounds read low 0.968 | S. cerevisiae deletion strains, locus YPR119W, strain clb2, active compounds read low 1.01 | S. cerevisiae deletion strains, locus YPR141C, strain kar3, active compounds read low 1.01 | S. cerevisiae deletion strains, locus YPR163C, strain tif3, active compounds read low 1.02 | S. cerevisiae deletion strains, locus YPR167C, strain met16, active compounds read low 1.01 | S. cerevisiae deletion strains, strain wtn01, active compounds read low 0.998 | S. cerevisiae strains, strain wild type, active compounds read low 1
